In the supplement of paper PMC12819154, “High-throughput peptide-centric local stability assay extends protein–ligand identification to membrane proteins, tissues and bacteria” (Nature Structural & Molecular Biology, 2025):

compound: Nc1ncnc2c1ncn2[C@@H]1O[C@H](COP(=O)(O)OP(=O)(O)OP(=O)(O)O)[C@@H](O)[C@H]1O [adenosine 5'-triphosphate]; assay: log2 fold change of tryptic peptide abundance, ligand vs vehicle (limited proteolysis) (log2 ratio); higher = more trypsin-susceptible (destabilized); settings: ligand concentration: 5 mM; sample: E. coli desalted lysate; replicate design: treated before aliquoting
Experimental: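 HT-PELSA: desalted E. coli K-12 BW25113 lysate (with 12 mM MgCl2) incubated with 5 mM ATP (pH 7) or water for 30 min at 25 C, then a 4 min trypsin pulse at 22 C. Peptides were quantified by DIA-MS (4 replicates). Value is the peptide log2 fold change (treated/control); negative = stabilized. Scale: negative = ligand-stabilized region.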
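Further: lysate desalted by size exclusion to strip endogenous ATP, peptide intensities built from DIA-NN precursor signals, and peptides missing any value discarded before comparison.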

| Target | log2 fold change |
| --- | --- |
| UniProt P36547 (peptide sequence: TANLHHLYHEPLPENLK, peptide start residue: 6) | -0.813 |
| MurD (peptide sequence: YLNGDNVR, peptide start residue: 359) (UniProt P14900) | -1.33 |
| UniProt P0ACU0 (peptide sequence: LLTQDDTVNLSK, peptide start residue: 109) | 0.555 |
| UniProt P15005 (peptide sequence: LAYLLTGEK, peptide start residue: 214) | -1.01 |
| UniProt P37774 (peptide sequence: TMVIVTHEMSFAR, peptide start residue: 196) | 1.7 |
| UniProt P31554 (peptide sequence: GNIMWENEFR, peptide start residue: 268) | -0.46 |
| UniProt P37024 (peptide sequence: LVVDCAQER, peptide start residue: 286) | -0.502 |
| UniProt P37675 (peptide sequence: IVDLPMKLVGHK, peptide start residue: 78) | 0.735 |
| UniProt P33667 (peptide sequence: MIGSNHLPECLR, peptide start residue: 220) | 0.32 |
| UniProt P77536 (peptide sequence: MVDELGHWEEWRDR, peptide start residue: 41) | -0.517 |
| UniProt P76536 (peptide sequence: ALSGGVGAEELK, peptide start residue: 66) | 0.555 |
| UniProt P0AB12 (peptide sequence: VVSVETAQAAR, peptide start residue: 129) | 0.652 |
| UniProt P0A8Y3 (peptide sequence: VVVLSNTNR, peptide start residue: 103) | 0.564 |
| UniProt P06999 (peptide sequence: IYAYLSR, peptide start residue: 303) | -2.25 |
| UniProt P75863 (peptide sequence: WVGPQMTR, peptide start residue: 122) | -0.577 |
| UniProt P23883 (peptide sequence: ALSLAIENR, peptide start residue: 13) | -2.59 |
| UniProt P30011 (peptide sequence: VRHYVELLEGTNTQLLDTR, peptide start residue: 135) | 0.868 |
| UniProt P52129 (peptide sequence: LQIQGRPLSCYR, peptide start residue: 161) | 0.646 |
| UniProt P80668 (peptide sequence: TAADHLTR, peptide start residue: 261) | -1.12 |
| UniProt Q46889 (peptide sequence: LQQEGYR, peptide start residue: 188) | -0.564 |

| Target | log2 fold change |
| --- | --- |
| UniProt P10907 (peptide sequence: ILELDGLLK, peptide start residue: 121) | -0.369 |
| UniProt P0C0L2 (peptide sequence: GQAHWEGDIKR, peptide start residue: 7) | -0.717 |
| UniProt P25888 (peptide sequence: DLMASAQTGTGK, peptide start residue: 40) | -1.66 |
| UniProt P31060 (peptide sequence: ALAGELPLLKGER, peptide start residue: 48) | -1.32 |
| UniProt P24192 (peptide sequence: PAPQQVCDDPR, peptide start residue: 310) | -0.597 |
| UniProt P36938 (peptide sequence: FMHLDKDGAIR, peptide start residue: 268) | -0.898 |
| UniProt P00954 (peptide sequence: QHLELSR, peptide start residue: 152) | -0.982 |
| UniProt P24240 (peptide sequence: YGFVFVDRDDAGNGTLTR, peptide start residue: 436) | -0.866 |
| UniProt P0A9L3 (peptide sequence: VINQGEGAIPARTDR, peptide start residue: 108) | 0.513 |
| UniProt P76097 (peptide sequence: FGEIEQR, peptide start residue: 288) | 0.885 |
| UniProt P39830 (peptide sequence: GANQVVMGER, peptide start residue: 528) | 1.21 |
| UniProt P06149 (peptide sequence: VRDIEADTPAR, peptide start residue: 232) | -1.35 |
| UniProt P32131 (peptide sequence: QQHKADQYLDALEQEIVHR, peptide start residue: 78) | 1.02 |
| UniProt P07023 (peptide sequence: KVEHWFGDYAQR, peptide start residue: 345) | 0.528 |
| UniProt P27240 (peptide sequence: IKDLVVFTDENNSK, peptide start residue: 7) | -0.431 |
| UniProt P39285 (peptide sequence: IYAAEMGHR, peptide start residue: 1044) | 0.638 |
| UniProt P42630 (peptide sequence: ITAWKGQEELLSK, peptide start residue: 129) | 0.565 |
| UniProt P37760 (peptide sequence: ALQEYCAK, peptide start residue: 138) | -1.03 |
| UniProt P08373 (peptide sequence: VNGNAGSFFKNPVVSAETAK, peptide start residue: 223) | 0.267 |
| UniProt P75821 (peptide sequence: DIKEDFRPHR, peptide start residue: 126) | -1.6 |
